The values below come from the supplement of paper PMC10849652.

What all share (assay): log2 fold change, soluble protein after heating vs DMSO (PISA); higher = thermal stabilisation; K562 lysate, 10 uM; active = over 0.2 and 3.5 SD of the protein, either way, in both replicates (recomputed)
Compound in assay [1]: CS(=O)(=O)CCNCc1ccc(-c2ccc3ncnc(Nc4ccc(OCc5cccc(F)c5)c(Cl)c4)c3c2)o1 [lapatinib]
The procedure, abridged:
(§1)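 Quantification was by TMTpro 16plex LC-MS/MS with equalised channel sums, applied to the supernatant after 21,000xg for 90 min. Samples were crude K562 extract at 1 mg/mL protein in PBS pH 7.4 with 1 mM MgCl2, treated with 10 μM compound for 30 min, heated for 3 min across 48°C-58°C, pooled and brought to 0.5% NP-40 at 4°C. Values are log-two fold changes in thermal stability relative to solvent controls, from duplicates.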

Compound in assay [2]: CS(=O)(=O)N1CCN(Cc2cc3nc(-c4cccc5[nH]ncc45)nc(N4CCOCC4)c3s2)CC1 [pictilisib]
The procedure, abridged:
as §1

Compound in assay [3]: C[C@@H](Oc1cc(-c2cnn(C3CCNCC3)c2)cnc1N)c1c(Cl)ccc(F)c1Cl [crizotinib]
The method in brief:
as §1

Compound in assay [4]: C[C@H](C1=CC=C(C=C1)C(=O)NC2=C3C=CNC3=NC=C2)N
The procedure, abridged: as §1

Compound in assay [5]: C[C@H](Nc1ncnc2nc[nH]c12)c1cc2cccc(Cl)c2c(=O)n1-c1ccccc1 [duvelisib]
The procedure, abridged:
as §1

Compound in assay [6]: Cc1cc(Nc2cc(CN3CCOCC3)c3nc(C)c(Cc4ccc(Cl)cc4F)n3n2)n[nH]1 [gandotinib]
The procedure, abridged:
as §1

Compound in assay [7]: Cc1cc(Nc2cc(N3CCN(C)CC3)nc(Sc3ccc(NC(=O)C4CC4)cc3)n2)n[nH]1 [tozasertib]
The procedure, abridged:
as §1

Compound in assay [8]: Cc1ccc(-n2nc(C(C)(C)C)cc2NC(=O)Nc2ccc(OCCN3CCOCC3)c3ccccc23)cc1 [doramapimod]
The method in brief: as §1

Compound in assay [9]: Cc1ccc(NC(=O)c2ccc(CN3CC[C@H](N(C)C)C3)c(C(F)(F)F)c2)cc1Nc1nccc(-c2cncnc2)n1 [bafetinib]
The procedure, abridged:
as §1

Compound in assay [10]: Cc1cccc(CC(=O)N2CCc3c2ccc(-c2cn(C)c4ncnc(N)c24)c3F)n1
The method in brief:
as §1

The full data set covers some 8,800 targets. This sample favours those with a hit. About 0.5% of all pairs of compound and target were hits. Values without a mark were called inactive.

Chain of UniProt Q9UHX1 (Q9UHX1 whole entry, looked up): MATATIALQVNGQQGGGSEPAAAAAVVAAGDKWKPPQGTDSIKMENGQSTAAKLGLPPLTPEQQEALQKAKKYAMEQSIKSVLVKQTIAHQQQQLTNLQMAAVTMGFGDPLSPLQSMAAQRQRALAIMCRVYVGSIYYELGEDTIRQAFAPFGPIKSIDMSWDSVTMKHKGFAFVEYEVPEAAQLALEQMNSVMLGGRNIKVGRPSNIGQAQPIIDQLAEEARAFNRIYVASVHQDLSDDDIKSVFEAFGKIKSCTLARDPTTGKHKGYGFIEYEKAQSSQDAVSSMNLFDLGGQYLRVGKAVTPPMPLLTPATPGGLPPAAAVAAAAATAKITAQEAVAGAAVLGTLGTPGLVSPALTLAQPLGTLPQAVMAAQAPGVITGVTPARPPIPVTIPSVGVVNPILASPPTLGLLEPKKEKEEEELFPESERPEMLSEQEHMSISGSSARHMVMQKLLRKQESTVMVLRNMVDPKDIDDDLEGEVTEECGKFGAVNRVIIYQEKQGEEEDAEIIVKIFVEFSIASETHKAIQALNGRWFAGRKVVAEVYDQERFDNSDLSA
Chain of UniProt Q9H0N5 (Q9H0N5 whole entry, looked up): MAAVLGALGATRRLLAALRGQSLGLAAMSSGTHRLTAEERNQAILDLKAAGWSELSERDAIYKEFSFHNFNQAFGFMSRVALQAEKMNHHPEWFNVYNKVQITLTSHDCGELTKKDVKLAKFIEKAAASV
Chain of UniProt Q9BZE2 (Q9BZE2 whole entry, looked up): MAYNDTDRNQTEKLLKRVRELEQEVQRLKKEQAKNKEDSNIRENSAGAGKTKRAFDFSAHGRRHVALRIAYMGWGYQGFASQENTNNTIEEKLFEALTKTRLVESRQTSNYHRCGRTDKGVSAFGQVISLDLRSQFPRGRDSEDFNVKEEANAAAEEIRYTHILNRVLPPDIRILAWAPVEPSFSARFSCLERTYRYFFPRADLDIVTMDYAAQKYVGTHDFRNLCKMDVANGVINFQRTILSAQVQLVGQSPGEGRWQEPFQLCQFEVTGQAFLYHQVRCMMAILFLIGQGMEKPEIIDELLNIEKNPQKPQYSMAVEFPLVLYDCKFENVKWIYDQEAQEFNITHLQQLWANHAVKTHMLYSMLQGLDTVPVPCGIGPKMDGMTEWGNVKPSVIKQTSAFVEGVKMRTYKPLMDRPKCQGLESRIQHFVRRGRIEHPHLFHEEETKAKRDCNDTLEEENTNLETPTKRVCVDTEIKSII
Chain of UniProt P57721 (P57721 whole entry, looked up): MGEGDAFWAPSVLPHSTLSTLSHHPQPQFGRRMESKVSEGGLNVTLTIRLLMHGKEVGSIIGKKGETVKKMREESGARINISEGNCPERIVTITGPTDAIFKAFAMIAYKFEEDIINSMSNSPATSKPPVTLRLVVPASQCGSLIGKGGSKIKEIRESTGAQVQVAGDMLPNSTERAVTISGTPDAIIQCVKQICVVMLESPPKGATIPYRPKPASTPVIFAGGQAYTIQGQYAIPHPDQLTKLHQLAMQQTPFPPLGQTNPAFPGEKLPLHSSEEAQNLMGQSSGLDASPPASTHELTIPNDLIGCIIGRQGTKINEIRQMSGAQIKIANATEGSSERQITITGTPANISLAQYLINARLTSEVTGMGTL
Chain of UniProt Q5VU43 (Q5VU43 whole entry, looked up): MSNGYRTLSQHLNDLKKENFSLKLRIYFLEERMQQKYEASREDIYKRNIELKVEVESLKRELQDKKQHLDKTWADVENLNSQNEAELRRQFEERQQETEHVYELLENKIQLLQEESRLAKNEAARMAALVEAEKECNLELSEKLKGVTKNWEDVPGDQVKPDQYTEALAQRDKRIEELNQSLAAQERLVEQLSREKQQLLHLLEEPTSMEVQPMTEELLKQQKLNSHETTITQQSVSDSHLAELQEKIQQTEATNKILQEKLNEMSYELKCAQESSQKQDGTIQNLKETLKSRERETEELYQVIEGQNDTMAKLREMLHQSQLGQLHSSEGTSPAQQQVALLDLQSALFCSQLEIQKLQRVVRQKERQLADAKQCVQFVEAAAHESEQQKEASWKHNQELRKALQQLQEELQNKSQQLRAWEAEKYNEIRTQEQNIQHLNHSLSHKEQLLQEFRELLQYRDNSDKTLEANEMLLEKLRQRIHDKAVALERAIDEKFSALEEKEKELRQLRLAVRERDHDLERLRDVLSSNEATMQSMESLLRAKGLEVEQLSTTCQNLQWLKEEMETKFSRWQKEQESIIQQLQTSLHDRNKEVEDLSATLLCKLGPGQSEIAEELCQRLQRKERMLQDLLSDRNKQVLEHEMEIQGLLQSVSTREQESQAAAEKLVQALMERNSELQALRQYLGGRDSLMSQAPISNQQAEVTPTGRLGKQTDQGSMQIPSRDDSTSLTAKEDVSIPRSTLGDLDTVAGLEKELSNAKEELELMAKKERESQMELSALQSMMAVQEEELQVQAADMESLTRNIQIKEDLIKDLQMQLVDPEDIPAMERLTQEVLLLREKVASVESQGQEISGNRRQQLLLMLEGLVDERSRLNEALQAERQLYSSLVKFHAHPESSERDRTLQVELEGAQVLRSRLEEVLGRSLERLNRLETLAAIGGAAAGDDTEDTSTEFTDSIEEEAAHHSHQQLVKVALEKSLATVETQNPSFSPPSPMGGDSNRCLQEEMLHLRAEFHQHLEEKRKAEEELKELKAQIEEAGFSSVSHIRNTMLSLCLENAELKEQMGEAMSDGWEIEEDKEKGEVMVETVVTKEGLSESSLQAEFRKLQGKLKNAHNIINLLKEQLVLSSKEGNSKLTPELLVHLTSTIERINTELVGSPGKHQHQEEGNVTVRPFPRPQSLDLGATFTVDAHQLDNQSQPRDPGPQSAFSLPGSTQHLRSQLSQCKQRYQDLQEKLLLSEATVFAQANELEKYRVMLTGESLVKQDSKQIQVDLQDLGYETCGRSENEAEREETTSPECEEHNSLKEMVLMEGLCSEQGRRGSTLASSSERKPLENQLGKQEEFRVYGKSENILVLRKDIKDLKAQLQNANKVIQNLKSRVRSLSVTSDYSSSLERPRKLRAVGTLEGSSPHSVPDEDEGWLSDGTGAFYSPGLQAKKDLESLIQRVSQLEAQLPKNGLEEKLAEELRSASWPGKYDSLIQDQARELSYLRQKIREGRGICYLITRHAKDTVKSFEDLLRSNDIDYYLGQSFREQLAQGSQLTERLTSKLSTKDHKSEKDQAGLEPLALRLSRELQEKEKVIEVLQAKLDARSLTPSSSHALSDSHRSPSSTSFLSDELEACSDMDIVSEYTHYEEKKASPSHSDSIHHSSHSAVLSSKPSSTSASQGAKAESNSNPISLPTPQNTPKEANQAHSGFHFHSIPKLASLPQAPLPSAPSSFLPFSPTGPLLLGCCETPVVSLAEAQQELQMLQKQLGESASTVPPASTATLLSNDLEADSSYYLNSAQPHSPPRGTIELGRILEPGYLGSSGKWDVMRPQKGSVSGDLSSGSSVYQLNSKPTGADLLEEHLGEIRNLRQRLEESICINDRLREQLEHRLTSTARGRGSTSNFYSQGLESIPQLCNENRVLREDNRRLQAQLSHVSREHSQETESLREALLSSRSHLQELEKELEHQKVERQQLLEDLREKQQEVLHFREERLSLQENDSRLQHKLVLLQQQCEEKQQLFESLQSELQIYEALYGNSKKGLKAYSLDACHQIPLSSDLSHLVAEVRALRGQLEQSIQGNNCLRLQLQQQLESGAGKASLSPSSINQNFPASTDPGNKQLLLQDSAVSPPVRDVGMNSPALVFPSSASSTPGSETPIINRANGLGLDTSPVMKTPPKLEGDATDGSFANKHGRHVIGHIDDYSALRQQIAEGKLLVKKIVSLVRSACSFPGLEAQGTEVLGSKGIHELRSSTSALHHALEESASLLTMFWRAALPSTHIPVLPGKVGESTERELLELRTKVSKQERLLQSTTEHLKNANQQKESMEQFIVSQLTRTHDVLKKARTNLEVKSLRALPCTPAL
Chain of UniProt P0C869 (P0C869 whole entry, looked up): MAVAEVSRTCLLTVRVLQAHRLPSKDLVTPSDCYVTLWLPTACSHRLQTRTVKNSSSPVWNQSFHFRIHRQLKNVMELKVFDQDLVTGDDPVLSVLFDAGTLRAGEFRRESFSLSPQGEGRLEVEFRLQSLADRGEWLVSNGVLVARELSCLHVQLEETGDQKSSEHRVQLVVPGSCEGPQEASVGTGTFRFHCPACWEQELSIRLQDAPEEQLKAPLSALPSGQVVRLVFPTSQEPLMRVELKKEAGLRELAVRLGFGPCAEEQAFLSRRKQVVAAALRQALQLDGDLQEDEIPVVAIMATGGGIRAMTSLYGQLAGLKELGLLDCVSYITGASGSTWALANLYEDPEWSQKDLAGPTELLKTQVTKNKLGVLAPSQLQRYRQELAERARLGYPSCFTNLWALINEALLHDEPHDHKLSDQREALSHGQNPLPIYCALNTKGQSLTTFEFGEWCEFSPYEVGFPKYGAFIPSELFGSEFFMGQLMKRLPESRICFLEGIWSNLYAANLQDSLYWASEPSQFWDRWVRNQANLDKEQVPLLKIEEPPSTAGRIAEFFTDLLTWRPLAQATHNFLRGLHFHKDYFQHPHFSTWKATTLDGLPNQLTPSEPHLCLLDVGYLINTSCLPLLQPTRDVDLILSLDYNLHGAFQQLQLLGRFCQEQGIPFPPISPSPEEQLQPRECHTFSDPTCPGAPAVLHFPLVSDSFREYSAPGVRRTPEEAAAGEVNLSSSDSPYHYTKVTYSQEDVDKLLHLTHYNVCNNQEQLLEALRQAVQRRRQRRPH
Chain of UniProt Q15366 (Q15366 whole entry, looked up): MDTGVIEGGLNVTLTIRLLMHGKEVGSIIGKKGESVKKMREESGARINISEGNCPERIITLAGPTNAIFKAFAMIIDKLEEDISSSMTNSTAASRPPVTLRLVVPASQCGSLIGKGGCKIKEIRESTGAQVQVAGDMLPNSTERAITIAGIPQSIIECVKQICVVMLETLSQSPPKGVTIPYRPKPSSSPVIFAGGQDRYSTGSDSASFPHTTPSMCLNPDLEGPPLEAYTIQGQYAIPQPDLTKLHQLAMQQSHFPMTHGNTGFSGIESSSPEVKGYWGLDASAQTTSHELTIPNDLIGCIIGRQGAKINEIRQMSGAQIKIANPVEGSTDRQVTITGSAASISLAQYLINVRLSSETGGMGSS

Consider PDXDC1 (UniProt Q6P996), for which the log2 fold change in [1] is -0.025; in assay [2], -0.019; in assay [3] it was -0.056; in assay [4], -0.011; in assay [5], 0.019; in assay [6], 0. In addition, the log2 fold change in assay [7] is 0.01; in assay [8], 0.007; in [9], -0.128; in assay [10] it was 0.062.

Consider PDE4DIP isoform 4 (UniProt Q5VU43), for which the log2 fold change in [1] is -0.003; in assay [2], -0.076; in assay [3], -0.048; in assay [4] it was -0.069; in [5], -0.017; in [6], 0.116. For the same target, the log2 fold change in assay [7] is -0.005; in assay [8], 0; in assay [9], -0.073; in assay [10], 0.05.

PMPCA (UniProt Q10713): the log2 fold change was -0.02 in assay [1]; -0.043 in assay [2]; -0.048 in [3]; -0.053 in [4]; 0.053 in assay [5]; -0.004 in assay [6]. In addition, the log2 fold change was 0.016 in assay [7], 0.079 in assay [8], 0.046 in [9] and 0.025 in assay [10].

As to PUS3 (UniProt Q9BZE2), the log2 fold change in assay [1] was 0.008; in [2], -0.085; in [3], 0.013; in assay [4], 0.148; in [5], -0.03; in [6], -0.234. Besides, the log2 fold change in assay [7] was 0.019; in [8], -0.087; in [9], -0.005; in assay [10] it was -0.185.

Regarding PPFIA2 (UniProt O75334), the log2 fold change in assay [1] was -0.014; in assay [2], 0.031; in assay [3] it was -0.212; in [4], -0.244 (active); in assay [5], 0.001; in assay [6], 0.139. Besides, the log2 fold change in assay [7] was -0.028; in assay [8], 0.023; in assay [9], 0.019; in assay [10], 0.147.

Regarding PCIF1 (UniProt Q9H4Z3), the log2 fold change in assay [1] is -0.059; in [2], -0.016; in [3], -0.001; in assay [4], -0.239 (active); in assay [5], 0.216; in assay [6], 0.074. Besides, the log2 fold change in assay [7] is -0.003; in assay [8], 0.017; in assay [9] it was -0.059; in assay [10], 0.09.

In the case of PRC1 (UniProt O43663), the log2 fold change was -0.014 in [1]; -0.007 in [2]; -0.109 in assay [3]; 0.023 in assay [4]; 0.059 in assay [5]; -0.003 in [6]. In addition, the log2 fold change in [7] was 0.017; in [8], 0.004; in assay [9], -0.079; in [10], 0.025.

As for PWP2 (UniProt Q15269), the log2 fold change in assay [1] is -0.017; in assay [2] it was -0.012; in assay [3] it was 0.001; in [4] it was -0.016; in [5], 0.005; in assay [6], -0.075. In addition, the log2 fold change in assay [7] was -0.013; in assay [8] it was -0.017; in assay [9], -0.023; in assay [10], 0.029.

In the case of PRKAR2B (UniProt P31323), the log2 fold change in assay [1] is 0.013; in [2], -0.059; in assay [3] it was -0.007; in [4] it was -0.011; in [5], 0; in [6], -0.31 (active). Moreover, the log2 fold change is 0.038 in [7], 0.017 in assay [8], -0.02 in assay [9] and 0.001 in assay [10].

With PCBD2 (UniProt Q9H0N5), the log2 fold change was -0.014 in [1]; -0.009 in assay [2]; -0.051 in assay [3]; -0.228 (active) in assay [4]; 0.028 in assay [5]; 0.141 in assay [6]. Moreover, the log2 fold change in assay [7] is 0.031; in assay [8], 0.008; in assay [9], -0.063; in assay [10] it was 0.096.

On to PDCD6IP isoform 2 (UniProt Q8WUM4), for which the log2 fold change in assay [1] is 0; in assay [2] it was -0.015; in [3] it was -0.015; in assay [4], 0.071; in assay [5], -0.009; in [6], -0.09. The log2 fold change in [7] is 0.024; in [8], -0.008; in [9] it was -0.006; in assay [10] it was -0.019.

With PCBP3 (UniProt P57721), the log2 fold change in assay [1] is -0.031; in [2] it was -0.035; in assay [3], 0.002; in [4], -0.067; in [5], -0.014; in assay [6], 0.028. The log2 fold change in [7] was 0.001; in assay [8] it was 0.014; in [9], -0.03; in [10] it was 0.026.

For PUF60 (UniProt Q9UHX1), the log2 fold change was 0 in assay [1]; -0.037 in assay [2]; 0.036 in assay [3]; 0.092 in assay [4]; -0.01 in [5]; -0.05 in assay [6]. Further, the log2 fold change was -0.017 in assay [7], -0.012 in assay [8], 0.012 in assay [9] and -0.058 in assay [10].

In the case of PLA2G4B isoform 6 (UniProt P0C869), the log2 fold change in assay [1] was -0.001; in assay [2], -0.032; in assay [3], -0.49; in assay [4], -0.015; in assay [5] it was -0.038; in assay [6] it was 0.069. Moreover, the log2 fold change in assay [7] is -0.009; in assay [8], 0; in [9], -0.133; in [10] it was 0.086.

For PCBP2 isoform 3 (UniProt Q15366), the log2 fold change in assay [1] is -0.013; in assay [2], -0.008; in assay [3], 0.079; in [4], -0.005; in assay [5] it was -0.015; in assay [6], -0.023. Also, the log2 fold change in assay [7] is 0.014; in assay [8], 0.012; in [9] it was 0.002; in assay [10], -0.042.
